4 compounds from publication PMC5540273 (PLoS ONE, 2017) can be followed below.

Test systems include CAMK2D; CAMK2G; CAMK4; CAMKK1; CAMKK2; CASK; CDC2L2.
What all share (conditions): concentration: 1 μM, replicates: in singlicate; n = 1
A further test relates to T1, CDC2L1.
T1 construct: gene CDK11B

For the next test, the system named is T2, CDC2L5.
T2 construct: gene CDK13

The subject of a further test is T3, CDK11.
T3 construct: gene CDK19
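Note: KINOMEscan kinase panel screen.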

On to `CCCc1ccc(S(=O)(=O)NC2CCN(c3ccnc(Nc4ccc(OC)cc4)n3)C2)cc1` (stereo not shown) [GSK1379737], for which the “%Inh” value in the test on CAMK2D is recorded as 4%; with CAMK2G, 4%; in the test on CAMK4 it was 0%; with CAMKK1 it was 0%; in the test on CAMKK2, 0%; in the test with CASK, 22%. Also, the “%Inh” value was 0% in the test on CDC2L1, 0% in the test on CDC2L2, 0% in the test with CDC2L5 and 17% in the test on CDK11.
For the compound `COC(=O)c1cccc(NC(=O)NCCNc2ccnc(Nc3ccc(F)cc3)n2)c1` [GSK1379883], the “%Inh” value in the test with CAMK2D is 0%; in the test with CAMK2G it was 17%; in the test on CAMK4, 0%; in the test on CAMKK1, 11%; in the test on CAMKK2, 6%; with CASK it was 0%. Besides, the “%Inh” value with CDC2L1 was 0%; in the test with CDC2L2, 20%; in the test on CDC2L5, 0%; with CDK11, 16%.
Consider `O=C(c1ccc(-c2cc(-c3c[nH]nc3-c3ccccn3)ccn2)cc1)N1CCCC1` [GW792479], for which the “%Inh” value stood at 3% in the test with CAMK2D; 56% with CAMK2G; 0% with CAMK4; 23% with CAMKK1; 46% with CAMKK2; 21% in the test with CASK. Besides, the “%Inh” value in the test on CDC2L1 is 0%; with CDC2L2, 7%; with CDC2L5, 15%; with CDK11, 5%.
As to `COc1cc2c(Nc3cccc(NC(=O)c4ccccc4)c3)ncnc2cc1OCCCN1CCOCC1` [GSK223810], the “%Inh” value in the test with CAMK2D amounted to 0%; in the test with CAMK2G it was 15%; in the test with CAMK4 it was 0%; in the test on CAMKK1, 1%; in the test on CAMKK2 it was 0%; with CASK it was 6%. Also, the “%Inh” value with CDC2L1 was 0%; with CDC2L2, 11%; with CDC2L5, 0%; with CDK11, 3%.
